Records with an inconclusive call do not appear. Activity calls are given as the source filed them. The calls were made as follows, unless noted: active = hit-call score of the fitted dose curve at least 0.9, where 1 is the maximum; inconclusive = response in the unintended direction; inactive = score below 0.9.
Assays:
[1] = biological target: human Peroxisome Proliferator-activated Receptor alpha (PPARa), PPARA (gene 5465) (UniProt Q07869); assay: ATG_PPARa_TRANS: Attagene TRANS-FACTORIAL HepG2 Assay for human Peroxisome Proliferator-activated Receptor alpha (PPARa) (AID 2283001);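 as to AC50: potency for gain of reporter signal over DMSO so agonist or activator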
Procedure, shortened: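 Read-out is fluorescence of reporter cDNA fragments resolved by capillary electrophoresis after RT-PCR. Human HepG2 liver cells carried transfected PPARa-Gal4 chimera and GAL4-UAS reporter units, treated 24 h; activity scored as increase over DMSO.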

[2] = biological target: Peroxisome proliferator-activated receptor gamma (Homo sapiens) (UniProt P37231); assay: ATG_PPARg_TRANS: Attagene TRANS-FACTORIAL HepG2 Assay for human Peroxisome Proliferator-activated Receptor-gamma (PPARg) (AID 2283007)
Procedure, shortened: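 HepG2 cells transiently transfected with multiplexed GAL4-UAS reporter units and exogenous chimeric NR-Gal4 proteins; reporter mRNA quantified after 24 h compound exposure by RT-PCR, fluorescent labelling, HpaI digestion and capillary electrophoresis; gain-of-signal fitted versus DMSO baseline.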

[3] = biological target: human RAR-related Orphan Receptor gamma (RORg), RORC (gene 6097) (UniProt P51449); assay: ATG_RORg_TRANS: Attagene TRANS-FACTORIAL HepG2 Assay for human RAR-related Orphan Receptor gamma (RORg) (AID 2283011)
Procedure, shortened: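 Transient MRTU transfection of HepG2 (TRANS format, exogenous NR-Gal4 chimera). 24 h dosing. Total RNA → oligo(dT) RT → PCR → 6-FAM labelling → HpaI cut → CE. Gain vs DMSO.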

[4] = biological target: Retinoic acid receptor RXR-alpha (Homo sapiens) (UniProt P19793); assay: ATG_RXRa_TRANS: Attagene TRANS-FACTORIAL HepG2 Assay for human Retinoid X Receptor alpha (RXRa) (AID 2283012)
Procedure, shortened: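 Transient transfection of human HepG2 with multiple GAL4-UAS reporter constructs; 24 h compound exposure; total RNA isolated, reverse-transcribed, PCR-amplified, 6-FAM labelled, HpaI-cut, resolved by capillary electrophoresis. Positive-direction fit versus DMSO.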

[5] = biological target: human Vitamin D Receptor (VDR), VDR (gene 7421) (UniProt P11473); assay: ATG_VDR_TRANS: Attagene TRANS-FACTORIAL HepG2 Assay for human Vitamin D Receptor (VDR) (AID 2283022)
Procedure, shortened: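 RT-PCR/capillary electrophoresis read-out of reporter mRNA induction in transiently transfected HepG2; 24 h dosing; chimeric NR-Gal4 (TRANS format); gain-of-signal fit against DMSO baseline.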

[6] = biological target: human Peroxisome Proliferator-activated Receptor delta (PPARd), PPARD (gene 5467) (UniProt Q03181); assay: ATG_PPARd_TRANS: Attagene TRANS-FACTORIAL HepG2 Assay for human Peroxisome Proliferator-activated Receptor delta (PPARd) (AID 2283002)
Procedure, shortened: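 Read-out is induced reporter mRNA, quantified by RT-PCR with fluorescent labelling and capillary electrophoresis after 24 h dosing. Cells are HepG2 transiently carrying multiple GAL4-UAS reporter units driven by exogenous NR-GAL4 chimeras; DMSO serves as baseline.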

[7] = biological target: human Retinoic Acid Receptor beta (RARb), RARB (gene 5915) (UniProt P10826); assay: ATG_RARb_TRANS: Attagene TRANS-FACTORIAL HepG2 Assay for human Retinoic Acid Receptor beta (AID 2283004)
Procedure, shortened: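 Readout is reporter mRNA induction: RNA reverse-transcribed, PCR-amplified, FAM-labelled, HpaI-cut and resolved by capillary electrophoresis. Transiently transfected HepG2 cells carrying exogenous NR–Gal4 chimeras were dosed for 24 h; activity fitted upward relative to DMSO.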

[8] = biological target: Retinoic acid receptor alpha (Homo sapiens) (UniProt P10276); assay: ATG_RARa_TRANS: Attagene TRANS-FACTORIAL HepG2 Assay for human Retinoic Acid Receptor alpha (RARa) (AID 2283005)
Procedure, shortened: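 Reporter transcripts, measured by RT-PCR with fluorescent labeling and capillary electrophoresis after 24 h dosing, reflect activity of an exogenous human RARa–GAL4 fusion in transiently transfected HepG2. Fitted for increase relative to DMSO.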

[9] = biological target: Nuclear receptor subfamily 1 group I member 2 (Homo sapiens) (UniProt O75469); assay: ATG_PXR_TRANS: Attagene TRANS-FACTORIAL HepG2 Assay for human Pregnane X Receptor (PXR) (AID 2283008)
Procedure, shortened: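 HepG2 cells transiently transfected with GAL4-UAS reporter units and PXR-Gal4 chimera, exposed 24 h. Reporter mRNA quantified by RT-PCR, fluorescent labelling, HpaI digestion and capillary electrophoresis; gain of signal vs DMSO.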

[10] = biological target: human Retinoic Acid Receptor gamma (RARg), RARG (gene 5916) (UniProt P13631); assay: ATG_RARg_TRANS: Attagene TRANS-FACTORIAL HepG2 Assay for human Retinoic Acid Receptor gamma (RARg) (AID 2283009)
Procedure, shortened: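 Transient transfection of HepG2 with multi-reporter constructs, then 24 h chemical treatment. Total RNA isolated, reverse-transcribed, PCR-amplified, fluorescently labelled and resolved by capillary electrophoresis; activity scored as mRNA induction versus DMSO.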

[11] = biological target: human RAR-related Orphan Receptor beta (RORb), RORB (gene 6096) (UniProt Q92753); assay: ATG_RORb_TRANS: Attagene TRANS-FACTORIAL HepG2 Assay for human RAR-related Orphan Receptor beta (RORb) (AID 2283010)
Procedure, shortened: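 Readout is reporter-gene mRNA induction, detected as fluorescence after RT-PCR and capillary electrophoresis, fitted for gain of signal against DMSO controls. Transiently transfected HepG2 liver cells carrying GAL4-UAS reporter constructs were treated for 24 hours.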

[12] = biological target: human Retinoid X Receptor beta (RXRb), RXRB (gene 6257) (UniProt P28702); assay: ATG_RXRb_TRANS: Attagene TRANS-FACTORIAL HepG2 Assay for human Retinoid X Receptor beta (RXRb) (AID 2283013)
Procedure, shortened: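 Transfect HepG2 with GAL4-UAS multi-reporter constructs (chimeric NR-Gal4, TRANS format); dose compound 24 h; isolate RNA, RT-PCR, FAM primer extension, HpaI digest; quantify by capillary electrophoresis; positive direction vs DMSO.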

[13] = biological target: human Thyroid Receptor alpha (THRa1), THRA (gene 7067) (UniProt P10827); assay: ATG_THRa1_TRANS: Attagene TRANS-FACTORIAL HepG2 Assay for human Thyroid Receptor alpha (THRa1) (AID 2283014)
Procedure, shortened: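 Transient HepG2 transfection, NR-Gal4 chimera driving GAL4-UAS reporters; 24 h compound exposure; total RNA, oligo(dT) RT, PCR, fluorescent primer extension, capillary electrophoresis. Upward direction vs DMSO control.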

[14] = read-out: Intercellular Adhesion Molecule 1 (ICAM1), ICAM1 (gene 3383); assay: BSK_3C_ICAM1: BioMAP Diversity Plus: 3C Assay for Intercellular Adhesion Molecule 1 (ICAM1) Biomarker Activity (AID 2283003; active = hit-call score of the fitted dose curve at least 0.9, where 1 is the maximum; inactive = score below 0.9); conditions: primary human endothelial cells (HUVEC); actives raise or lower the signal
Procedure, shortened: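 ICAM-1 levels measured by ELISA after HUVEC cultures in the 3C system had been dosed for 24 h. Gain or loss of signal relative to DMSO was fitted in both directions.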

[15] = BSK_3C_Proliferation: Cell Proliferation Assessment in the BioMAP Diversity Plus: 3C Assay (AID 2283006; active = hit-call score of the fitted dose curve at least 0.9, where 1 is the maximum; inactive = score below 0.9;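 as to AC50: potency may reflect either rise or fall in cell number versus DMSO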); conditions: primary human endothelial cells (HUVEC)
Procedure, shortened: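 Read-out is total protein by SRB absorbance at 560 nm, taken as a proxy for relative cell number. Primary human umbilical vein endothelium cultured below confluence was dosed for 48 h, TCA-fixed and SRB-stained; curves were fitted bidirectionally versus DMSO.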

[16] = read-out: E-selectin (Homo sapiens) (UniProt P16581); assay: BSK_3C_Eselectin: BioMAP Diversity Plus: 3C Assay for Eselectin Biomarker Activity (AID 2283015; active = hit-call score of the fitted dose curve at least 0.9, where 1 is the maximum; inactive = score below 0.9); conditions: primary human endothelial cells (HUVEC); actives raise or lower the signal
Procedure, shortened: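 HUVEC, 3C stimulation; compound exposure 24 h; E-selectin by ELISA; gain- or loss-of-signal fitted bidirectionally vs DMSO baseline.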

[17] = read-out: Interleukin-1 alpha (IL1a), IL1A (gene 3552); assay: BSK_BE3C_IL1a: BioMAP Diversity Plus: BE3C Assay for Interleukin-1 alpha (IL1a) Biomarker Activity (AID 2283016; active = hit-call score of the fitted dose curve at least 0.9, where 1 is the maximum; inactive = score below 0.9); conditions: primary human bronchial epithelial cells; actives raise or lower the signal
Procedure, shortened: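 BE3C primary human bronchial epithelium; cpd 24 h; IL-1a by ELISA; bidirectional fit vs DMSO; parallel SRB (0.1% SRB, 10% TCA fix, 560 nm) for cytotoxicity.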

[18] = read-out: Monocyte Chemoattractant Protein-1 (MCP1), CCL2 (gene 6347); assay: BSK_4H_MCP1: BioMAP Diversity Plus: 4H Assay for Monocyte Chemoattractant Protein-1 (MCP1) Biomarker Activity (AID 2283018; active = hit-call score of the fitted dose curve at least 0.9, where 1 is the maximum; inactive = score below 0.9); conditions: primary human endothelial cells (HUVEC); actives raise or lower the signal
Procedure, shortened: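 ELISA read-out of MCP-1 from human vascular endothelial primary cells taken at 24 hours after compound exposure. Activity was fitted in both directions relative to DMSO, which served as negative control.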

[19] = read-out: Human Leukocyte Antigen - DR isotype (HLADR), HLA-DRA (gene 3122); assay: BSK_3C_HLADR: BioMAP Diversity Plus: 3C Assay for Human Leukocyte Antigen - DR isotype (HLADR) Biomarker Activity (AID 2283019; active = hit-call score of the fitted dose curve at least 0.9, where 1 is the maximum; inactive = score below 0.9); conditions: primary human endothelial cells (HUVEC); actives raise or lower the signal
Procedure, shortened: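 HUVEC, 3C stimulation, 24 h post-dose; HLA-DR by ELISA; bidirectional curve fit vs DMSO baseline; gain or loss of signal scored.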

[20] = read-out: Interleukin-8 (IL8), CXCL8 (gene 3576); assay: BSK_3C_IL8: BioMAP Diversity Plus: 3C Assay for Interleukin-8 (IL8) Biomarker Activity (AID 2283020; active = hit-call score of the fitted dose curve at least 0.9, where 1 is the maximum; inactive = score below 0.9); conditions: primary human endothelial cells (HUVEC); actives raise or lower the signal
Procedure, shortened: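 ELISA read-out of IL-8 from human umbilical vein endothelium, measured 24 h after chemical dosing. Activity is expressed relative to DMSO negative control, with both increases and decreases fitted.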

Measured: AC50

Sequence of human Vitamin D Receptor (VDR), VDR (gene 7421) (P11473 whole entry, looked up, the tested form may be a part): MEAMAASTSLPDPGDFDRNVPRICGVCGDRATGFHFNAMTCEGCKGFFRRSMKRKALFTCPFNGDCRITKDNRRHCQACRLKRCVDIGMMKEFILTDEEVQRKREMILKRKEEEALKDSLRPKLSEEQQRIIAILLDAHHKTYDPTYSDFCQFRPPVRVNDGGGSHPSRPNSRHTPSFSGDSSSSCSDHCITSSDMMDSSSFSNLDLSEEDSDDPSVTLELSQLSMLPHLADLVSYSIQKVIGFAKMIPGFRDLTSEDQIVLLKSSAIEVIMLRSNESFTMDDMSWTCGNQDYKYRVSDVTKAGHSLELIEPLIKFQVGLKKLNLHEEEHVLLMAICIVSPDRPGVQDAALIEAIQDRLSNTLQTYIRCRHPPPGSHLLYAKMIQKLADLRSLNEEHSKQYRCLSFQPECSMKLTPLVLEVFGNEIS
Sequence of human RAR-related Orphan Receptor gamma (RORg), RORC (gene 6097) (P51449 whole entry, looked up, the tested form may be a part): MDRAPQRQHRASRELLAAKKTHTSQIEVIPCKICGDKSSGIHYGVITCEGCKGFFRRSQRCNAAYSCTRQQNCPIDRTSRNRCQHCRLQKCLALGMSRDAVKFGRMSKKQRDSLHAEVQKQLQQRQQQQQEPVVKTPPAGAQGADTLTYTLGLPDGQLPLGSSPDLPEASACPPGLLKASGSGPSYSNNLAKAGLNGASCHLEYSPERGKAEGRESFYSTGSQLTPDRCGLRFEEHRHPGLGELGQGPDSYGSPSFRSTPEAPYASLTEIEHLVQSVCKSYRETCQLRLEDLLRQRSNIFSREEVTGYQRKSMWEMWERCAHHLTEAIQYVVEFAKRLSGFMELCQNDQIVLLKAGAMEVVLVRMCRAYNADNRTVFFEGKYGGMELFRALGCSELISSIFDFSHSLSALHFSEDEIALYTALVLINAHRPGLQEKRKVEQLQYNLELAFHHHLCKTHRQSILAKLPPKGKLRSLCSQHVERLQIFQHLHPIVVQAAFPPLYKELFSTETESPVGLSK
Sequence of Nuclear receptor subfamily 1 group I member 2 (Homo sapiens) (O75469 whole entry, looked up, the tested form may be a part): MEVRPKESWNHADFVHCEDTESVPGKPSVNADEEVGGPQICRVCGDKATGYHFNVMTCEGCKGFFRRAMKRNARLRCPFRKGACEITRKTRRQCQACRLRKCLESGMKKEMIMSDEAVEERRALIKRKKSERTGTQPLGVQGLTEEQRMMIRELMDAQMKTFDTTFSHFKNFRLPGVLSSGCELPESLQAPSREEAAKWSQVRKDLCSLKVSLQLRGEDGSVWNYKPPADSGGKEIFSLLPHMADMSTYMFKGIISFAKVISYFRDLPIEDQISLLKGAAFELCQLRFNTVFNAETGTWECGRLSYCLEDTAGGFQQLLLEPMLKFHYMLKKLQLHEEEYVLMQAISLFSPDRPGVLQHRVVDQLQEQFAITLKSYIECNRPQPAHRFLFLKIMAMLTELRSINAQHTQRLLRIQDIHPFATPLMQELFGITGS
Sequence of human Retinoic Acid Receptor gamma (RARg), RARG (gene 5916) (P13631 whole entry, looked up): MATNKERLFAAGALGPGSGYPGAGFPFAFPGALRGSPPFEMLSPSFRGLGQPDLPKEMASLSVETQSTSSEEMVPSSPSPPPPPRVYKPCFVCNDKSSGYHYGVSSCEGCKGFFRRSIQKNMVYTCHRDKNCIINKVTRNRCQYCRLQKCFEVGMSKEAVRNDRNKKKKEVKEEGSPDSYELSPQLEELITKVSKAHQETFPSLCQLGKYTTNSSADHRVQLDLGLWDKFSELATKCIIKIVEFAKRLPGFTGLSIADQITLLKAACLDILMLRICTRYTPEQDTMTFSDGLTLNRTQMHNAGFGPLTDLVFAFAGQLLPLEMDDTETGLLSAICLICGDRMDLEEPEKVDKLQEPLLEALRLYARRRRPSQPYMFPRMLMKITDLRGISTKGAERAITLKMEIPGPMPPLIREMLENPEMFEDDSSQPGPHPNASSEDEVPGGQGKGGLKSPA
Sequence of human Thyroid Receptor alpha (THRa1), THRA (gene 7067) (P10827 whole entry, looked up, the tested form may be a part): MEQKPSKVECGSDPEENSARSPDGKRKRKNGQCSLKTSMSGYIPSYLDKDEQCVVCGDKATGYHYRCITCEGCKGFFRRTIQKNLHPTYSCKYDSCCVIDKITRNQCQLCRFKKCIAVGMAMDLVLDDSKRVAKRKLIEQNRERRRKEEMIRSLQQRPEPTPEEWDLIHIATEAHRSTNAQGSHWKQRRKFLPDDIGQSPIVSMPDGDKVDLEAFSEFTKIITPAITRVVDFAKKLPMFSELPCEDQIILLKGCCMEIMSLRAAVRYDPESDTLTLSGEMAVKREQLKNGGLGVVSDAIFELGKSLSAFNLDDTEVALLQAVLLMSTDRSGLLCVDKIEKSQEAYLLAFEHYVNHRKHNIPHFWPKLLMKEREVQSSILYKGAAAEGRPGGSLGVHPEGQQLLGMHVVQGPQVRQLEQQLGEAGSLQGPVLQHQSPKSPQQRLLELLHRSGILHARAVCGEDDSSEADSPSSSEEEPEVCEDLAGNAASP
Sequence of Retinoic acid receptor alpha (Homo sapiens) (P10276 whole entry, looked up, the tested form may be a part): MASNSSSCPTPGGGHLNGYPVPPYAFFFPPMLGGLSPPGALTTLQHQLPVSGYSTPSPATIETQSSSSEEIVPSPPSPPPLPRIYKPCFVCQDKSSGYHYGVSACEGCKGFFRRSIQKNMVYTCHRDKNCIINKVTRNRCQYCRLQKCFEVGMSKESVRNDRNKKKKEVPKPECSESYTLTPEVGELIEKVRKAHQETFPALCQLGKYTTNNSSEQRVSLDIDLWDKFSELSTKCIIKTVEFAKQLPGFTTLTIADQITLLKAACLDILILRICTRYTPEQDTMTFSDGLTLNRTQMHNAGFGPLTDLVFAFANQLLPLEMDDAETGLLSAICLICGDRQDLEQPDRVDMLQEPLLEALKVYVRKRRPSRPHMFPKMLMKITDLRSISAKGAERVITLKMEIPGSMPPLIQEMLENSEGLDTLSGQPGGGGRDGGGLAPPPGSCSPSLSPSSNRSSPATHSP
Sequence of human Peroxisome Proliferator-activated Receptor delta (PPARd), PPARD (gene 5467) (Q03181 whole entry, looked up, the tested form may be a part): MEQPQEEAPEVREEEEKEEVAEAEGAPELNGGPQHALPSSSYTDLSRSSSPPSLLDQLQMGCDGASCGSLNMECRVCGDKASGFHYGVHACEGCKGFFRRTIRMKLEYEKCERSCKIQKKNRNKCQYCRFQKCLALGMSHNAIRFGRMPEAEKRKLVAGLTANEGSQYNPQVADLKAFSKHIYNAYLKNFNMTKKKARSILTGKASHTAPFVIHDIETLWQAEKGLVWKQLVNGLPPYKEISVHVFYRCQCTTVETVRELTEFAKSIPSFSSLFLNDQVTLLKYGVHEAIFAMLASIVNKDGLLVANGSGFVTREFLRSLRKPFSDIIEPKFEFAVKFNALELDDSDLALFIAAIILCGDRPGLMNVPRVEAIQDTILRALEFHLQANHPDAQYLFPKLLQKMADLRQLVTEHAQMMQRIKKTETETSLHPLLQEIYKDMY
Sequence of Peroxisome proliferator-activated receptor gamma (Homo sapiens) (P37231 whole entry, looked up, the tested form may be a part): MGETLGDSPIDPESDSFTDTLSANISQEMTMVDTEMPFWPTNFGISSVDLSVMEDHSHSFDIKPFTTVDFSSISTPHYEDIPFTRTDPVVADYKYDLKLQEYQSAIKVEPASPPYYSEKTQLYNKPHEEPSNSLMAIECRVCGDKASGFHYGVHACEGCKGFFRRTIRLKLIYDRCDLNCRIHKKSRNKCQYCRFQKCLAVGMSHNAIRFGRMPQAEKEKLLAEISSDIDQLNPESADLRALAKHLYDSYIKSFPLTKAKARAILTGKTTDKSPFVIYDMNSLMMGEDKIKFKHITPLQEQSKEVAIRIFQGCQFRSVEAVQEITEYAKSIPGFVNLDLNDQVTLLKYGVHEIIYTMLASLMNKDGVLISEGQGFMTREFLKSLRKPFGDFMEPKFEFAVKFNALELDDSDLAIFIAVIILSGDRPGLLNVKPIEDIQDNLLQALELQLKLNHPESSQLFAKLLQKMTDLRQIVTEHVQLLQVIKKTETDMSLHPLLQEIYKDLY
Sequence of E-selectin (Homo sapiens) (P16581 whole entry, looked up): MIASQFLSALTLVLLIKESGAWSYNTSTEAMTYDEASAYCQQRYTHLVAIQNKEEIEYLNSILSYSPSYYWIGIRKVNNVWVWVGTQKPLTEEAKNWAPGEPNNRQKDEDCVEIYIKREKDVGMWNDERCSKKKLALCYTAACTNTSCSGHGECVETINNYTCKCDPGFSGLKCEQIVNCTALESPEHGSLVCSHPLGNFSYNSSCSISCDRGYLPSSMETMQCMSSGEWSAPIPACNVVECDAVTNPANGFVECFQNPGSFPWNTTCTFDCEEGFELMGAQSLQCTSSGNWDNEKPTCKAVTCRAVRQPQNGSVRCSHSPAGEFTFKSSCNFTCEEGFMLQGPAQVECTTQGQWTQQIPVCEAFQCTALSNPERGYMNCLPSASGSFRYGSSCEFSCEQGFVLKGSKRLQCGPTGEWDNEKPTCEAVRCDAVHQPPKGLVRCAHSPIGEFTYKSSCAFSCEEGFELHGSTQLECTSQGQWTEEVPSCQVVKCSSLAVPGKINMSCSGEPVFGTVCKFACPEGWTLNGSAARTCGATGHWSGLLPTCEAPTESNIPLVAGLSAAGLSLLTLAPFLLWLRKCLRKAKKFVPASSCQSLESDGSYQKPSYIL
Sequence of human Retinoic Acid Receptor beta (RARb), RARB (gene 5915) (P10826 whole entry, looked up, the tested form may be a part): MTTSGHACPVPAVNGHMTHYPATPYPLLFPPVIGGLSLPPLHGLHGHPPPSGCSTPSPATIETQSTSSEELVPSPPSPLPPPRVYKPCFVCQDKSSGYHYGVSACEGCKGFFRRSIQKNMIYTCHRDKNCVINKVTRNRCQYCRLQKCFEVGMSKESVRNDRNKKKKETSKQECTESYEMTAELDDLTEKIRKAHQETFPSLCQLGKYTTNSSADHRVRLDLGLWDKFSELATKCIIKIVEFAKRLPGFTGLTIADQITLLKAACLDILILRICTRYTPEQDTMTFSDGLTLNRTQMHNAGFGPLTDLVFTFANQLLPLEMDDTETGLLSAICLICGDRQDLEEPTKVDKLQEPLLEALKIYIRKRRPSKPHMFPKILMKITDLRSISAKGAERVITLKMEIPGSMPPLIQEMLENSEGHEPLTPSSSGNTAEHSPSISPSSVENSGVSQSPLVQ

CC/C=C\C/C=C\C/C=C\CCCCCCCC(=O)O
inactive: [3] | [4] | [5]
active: [1] 42.3 µM | [2] 14.6 µM

CCCNC(=O)NS(=O)(=O)c1ccc(Cl)cc1
inactive: [6] | [7] | [8] | [2] | [9] | [10] | [11] | [3] | [4] | [5]

COC(=O)/C=C\C(=O)O
inactive: [1] | [10] | [3] | [12]
active: [2] 35.2 µM

CCc1ccc2c(c1)C(=O)c1ccccc1C2=O
active: [9] 4.34 µM
inactive: [1] | [4] | [12] | [13] | [5]

CCCCCCOc1cc(C)c(O)c(C)c1C
active: [2] 11.1 µM
inactive: [6] | [7] | [8] | [9] | [10] | [5]

NC(=O)C1CO1 (stereo not drawn)
inactive: [6] | [7] | [8] | [3] | [4]

CCCCC(CC)COC(=O)c1ccccc1O (stereo not drawn)
active: [15] 17.3 µM | [16] 10 µM | [18] 16.2 µM | [19] 18.1 µM | [20] 10 µM
not listed: [1] | [10] | [13]
inactive: all other assays above

CCCCCCCCCCCCCCCC(=O)OCC
inactive: [6] | [7] | [8] | [9] | [10] | [4] | [12]

CC(C)C(=O)C(C)C
inactive: [6] | [14] | [15] | [13] | [16] | [17] | [18] | [19] | [20]
active: [2] 6.38 µM

C#CC1(O)CC[C@H]2[C@@H]3CCC4=CCCC[C@@H]4[C@H]3CC[C@@]21C (stereo partly drawn)
active: [14] 10.7 µM | [15] 11 µM | [9] 2.14 µM | [16] 8.71 µM | [17] 35.5 µM | [18] 9.46 µM | [19] 10.8 µM | [20] 10.2 µM
not listed: [1] | [3] | [11]
inactive: all other assays above

C=C[Si](OC(C)=O)(OC(C)=O)OC(C)=O
active: [9] 4.82 µM
not listed: [1] | [2] | [3] | [4] | [5] | [7] | [12]
inactive: all other assays above

COC=O
inactive: [6] | [7] | [9] | [10] | [4] | [12]

— PubChem BioAssay (EPA / NIEHS)
